Structures are written as SMILES.

For this test, the target named is USP14 (UniProt P54578). The test can be described thus: log2 ratio of Biotin-Ahx-Ub-VS probe labelling (fragment/DMSO); higher = less target engagement (more negative = stronger competition), active = hit call of the paper (q ≤ 0.05, log2 ratio ≤ -1). Particulars: compound concentration: 200 uM; treatment time: 3 h. Here is the method: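 Competitive ABPP in HEK293T cell lysate. Lysates were treated with each chloroacetamide fragment at 200 µM for 3 h, then with Biotin-Ahx-Ub-VS (0.5 µM, 1 h), NeutrAvidin-enriched and analysed by diaPASEF LC-MS/MS. Protein LFQ was median-normalised; average log2 ratio is fragment/DMSO from an unpaired t-test (n=3 treated, n=44 DMSO). Hits: q ≤ 0.05, log2 ratio ≤ -1, unique peptides ≥ 2.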
USP14, sequence (P54578 whole entry, the tested form may be a part): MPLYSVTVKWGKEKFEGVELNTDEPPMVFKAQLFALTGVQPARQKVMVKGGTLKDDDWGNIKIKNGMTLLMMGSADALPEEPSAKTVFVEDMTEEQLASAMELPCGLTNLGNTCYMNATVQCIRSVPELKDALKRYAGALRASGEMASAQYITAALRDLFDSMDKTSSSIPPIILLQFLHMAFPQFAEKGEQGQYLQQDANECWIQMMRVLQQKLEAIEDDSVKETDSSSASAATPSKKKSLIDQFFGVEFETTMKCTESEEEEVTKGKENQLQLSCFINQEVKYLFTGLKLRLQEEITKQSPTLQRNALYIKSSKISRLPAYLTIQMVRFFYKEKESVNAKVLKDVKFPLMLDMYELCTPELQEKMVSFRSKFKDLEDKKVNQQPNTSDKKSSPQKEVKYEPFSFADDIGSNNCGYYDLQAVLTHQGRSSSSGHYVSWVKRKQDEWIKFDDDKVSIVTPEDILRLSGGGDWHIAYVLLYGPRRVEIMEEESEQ
Consider `O=C(CCl)N1CCC(S(=O)(=O)c2ccc(F)cc2)CC1`, for which the “log2 ratio of Biotin-Ahx-Ub-VS probe labelling” value (“log2 ratio” below) is -0.0146 (inactive).

As for `O=C(CCl)N1CCC(=C(F)CO)C1`, the “log2 ratio” value is 0.054 (inactive).

For `O=C(CCl)N1CCN2C(=O)CCC2C1` (stereo not given), the “log2 ratio” value was 0.0904 (inactive).

For `O=C(CCl)N1CCc2sccc2C1`, the “log2 ratio” value was -0.619 (inactive).

In the case of `CC(NC(=O)CCl)c1cccc2ccccc12` (stereo not given), the “log2 ratio” value was -0.209 (inactive).

Regarding `CC(c1ccccc1)N(C)C(=O)CCl` (stereo not given), the “log2 ratio” value was -0.237 (inactive).

For `O=C(CCl)Nc1ccccc1C(F)(F)F`, the “log2 ratio” value is -0.46 (inactive).

In the case of `O=C(CCl)N(Cc1ccsc1)C1CC1`, the “log2 ratio” value was -0.456 (inactive).

For the compound `COc1cc(Cl)c(C)cc1NC(=O)CCl`, the “log2 ratio” value is -0.458 (inactive).

Turning to `C/C(=C\CNC(=O)CCl)c1cnn(C)c1.Cl`, the “log2 ratio” value is -0.247 (inactive).

Turning to `CS(=O)(=O)N1CCCN(C(=O)CCl)CC1`, the “log2 ratio” value was 0.105 (inactive).

In the case of `CN(CCC(O)c1ccc(Br)cc1)C(=O)CCl` (stereo not given), the “log2 ratio” value is -0.442 (inactive).

`Cc1ccc2nnc(CNC(=O)CCl)n2c1`: the “log2 ratio” value is 0.17 (inactive).

On to `O=C(CCl)NC1CCOc2ccccc21` (stereo not given), for which the “log2 ratio” value is -0.937 (inactive).

Take `CS(=O)(=O)c1ccc(CNC(=O)CCl)cc1`: the “log2 ratio” value is -0.204 (inactive).

As for `Cl.Cn1ncc2c1CC(NC(=O)CCl)CC2` (stereo not given), the “log2 ratio” value was 0.136 (inactive).

Consider `CN(C)C(=O)c1ccc(NC(=O)CCl)cc1`, for which the “log2 ratio” value was -0.162 (inactive).

In the case of `CN(C)S(=O)(=O)c1ccccc1CNC(=O)CCl`, the “log2 ratio” value is 0.0554 (inactive).

Turning to `Cc1cccn2cc(CCNC(=O)CCl)nc12.Cl`, the “log2 ratio” value is -0.461 (inactive).

In the case of `Cc1ccccc1CN(C)C(=O)CCl`, the “log2 ratio” value is -0.81 (inactive).

With `CC(NC(=O)CCl)c1csc(-c2ccccc2)n1.Cl` (stereo not given), the “log2 ratio” value was -0.367 (inactive).

Regarding `CC(O)CC1CCN(C(=O)CCl)CC1` (stereo not given), the “log2 ratio” value was -0.442 (inactive).

With `O=C(CCl)NCc1ccc(N2CCOCC2)c(F)c1`, the “log2 ratio” value was 0.1 (inactive).

As to `C[C@@H](NC(=O)CCl)c1cccc(C#N)c1`, the “log2 ratio” value was -0.243 (inactive).

Turning to `O=C(CCl)NCc1ccc(N2CCOCC2)nc1`, the “log2 ratio” value is -0.262 (inactive).

In the case of `CC1(NC(=O)CCl)CCS(=O)(=O)C1` (stereo not given), the “log2 ratio” value is -0.815 (inactive).

Turning to `CCN(C(=O)CCl)C1CCCCC1`, the “log2 ratio” value is -0.0238 (inactive).

With `O=C(CCl)N1CCc2nc[nH]c2C1c1ccc(Cl)cc1` (stereo not given), the “log2 ratio” value is -0.69 (inactive).

Regarding `O=C(CCl)N1CCN(C(=O)N2CCCCC2)CC1`, the “log2 ratio” value is -1.06 (active).

As for `Cl.O=C(CCl)N1CCN(Cc2ccccc2)CC1`, the “log2 ratio” value is -0.745 (inactive).

For `O=C(CCl)N1CCC(C(=O)N2CCCCCC2)CC1`, the “log2 ratio” value was -0.204 (inactive).

As for `O=C(CCl)N1CC=C(c2c[nH]c3ccccc23)CC1`, the “log2 ratio” value was -0.573 (inactive).

Consider `N#Cc1ccc(Cl)cc1NC(=O)CCl`, for which the “log2 ratio” value was -0.283 (inactive).

For the compound `Cl.O=C(CCl)N1CCn2cncc2C1`, the “log2 ratio” value is -0.259 (inactive).

Regarding `O=C(CCl)N1CCCCC12CCOCC2`, the “log2 ratio” value is -0.559 (inactive).

With `Cc1cccc(NC(=O)[C@@H]2CCCN2C(=O)CCl)n1`, the “log2 ratio” value was -0.519 (inactive).

For the compound `COCC1C=CCCN1C(=O)CCl` (stereo not given), the “log2 ratio” value is -0.0905 (inactive).

As for `Cc1ccn2cc(CNC(=O)CCl)nc2c1.Cl`, the “log2 ratio” value is 0.000672 (inactive).

Regarding `O=C(CCl)NCC(=O)N1CCCC1`, the “log2 ratio” value was -0.0869 (inactive).

For `O=C(CCl)Nc1nnc(CC(F)(F)F)o1`, the “log2 ratio” value is -0.206 (inactive).
